Several values for one entry are separate records, joined by “and”; a condition that tells them apart may be missing. Equal entries are not always repeated. A number with no mark means an inactive call. Results filed as inconclusive are left out. A call without a number means that no potency is given here. Activity calls are given as the source filed them. Unless noted, calls come from the whole dose curve; as a rule, active = well fitted curve in the direction sought with a large enough effect in the repeat runs; inconclusive = weak or mixed curves; inactive = no such curve, though single readings can be large; an effect the other way counts as inactive or inconclusive.
Columns and labels:
[1] = qHTS assay to test for compound auto fluorescence at 460 nm (blue) in HEK293 cell free culture (AID 720681)
Procedure, shortened: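 Test compounds were pinned into cell-free culture medium (DMEM with 10% FBS) and fluorescence was read directly at Ex/Em 405/460 nm. Signals were expressed as fluorescence equivalents of triamterene, with DMSO vehicle as control.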

[2] = qHTS assay to test for compound auto fluorescence at 535 nm (green) in HEK293 cell free culture (AID 720682)
Procedure, shortened: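 Using fluorescein as calibrant, autofluorescence was quantified at 485/535 nm in cell-free DMEM containing 10% FBS after pintool addition of compound or vehicle.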

[3] = qHTS assay to test for compound auto fluorescence at 590 nm (red) in HEK293 cell free culture (AID 720683)
Procedure, shortened: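 Tox21 10K library compounds were pinned into cell-free DMEM with 10% FBS and fluorescence was read at excitation 540 nm. Activity is expressed as Rose Bengal sodium equivalency.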

[4] = qHTS assay to test for compound auto fluorescence at 590 nm (red) in HepG2 cell free culture (AID 720684)
Procedure, shortened: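 Ex 540 / Em 590 nm read of compound in cell-free MEM (10% FBS). Rose Bengal sodium reference.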

[5] = qHTS assay to test for compound auto fluorescence at 460 nm (blue) in HepG2 cell free culture (AID 720685)
Procedure, shortened: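 Cell-free plates of MEM plus 10% FBS received 23 nL compound or DMSO vehicle; blue-channel (405/460 nm) intensity scored against triamterene as reference fluorophore.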

[6] = qHTS assay to test for compound auto fluorescence at 535 nm (green) in HepG2 cell free culture (AID 720686)
[7] = qHTS assay to test for compound auto fluorescence at 460 nm (blue) in HepG2 cells (AID 720687)
Procedure, shortened: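 Cells (2,000/well in MEM with 10% FBS) attached overnight at 37 C, then were exposed to compound or DMSO for 1 hr at 37 C, 5% CO2. Fluorescence read at Ex/Em 405/460 nm, expressed as triamterene-equivalent signal.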

[8] = qHTS assay to identify small molecule antagonists of the glucocorticoid receptor (GR) signaling pathway - cell viability counter screen (AID 720693); note: nearly all actives have a fitted effect of over 55% in size
[9] = qHTS assay for identifying genotoxic compounds that show differential cytotoxicity against isogenic chicken DT40 cell lines with known DNA damage response pathways - wild type cell line (AID 743012); note: nearly all actives have a fitted effect of over 60% in size; note: potency is the fitted concentration of half-maximal effect
Procedure, shortened: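 Cytotoxicity in repair-proficient parental chicken DT40 cells serves as the comparator for Rad54/Ku70- and Rev3-deficient lines. Cells were exposed to compounds for 40 h at 37 C/5% CO2, and ATP-based luminescence (CellTiter-Glo) measured viability.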

[10] = qHTS assay for identifying genotoxic compounds that show differential cytotoxicity against isogenic chicken DT40 cell lines with known DNA damage response pathways - Rev3 mutant cell line (AID 743014); note: nearly all actives have a fitted effect of over 55% in size; note: potency is the fitted concentration of half-maximal effect
[11] = qHTS assay for identifying genotoxic compounds that show differential cytotoxicity against isogenic chicken DT40 cell lines with known DNA damage response pathways - Rad54/Ku70 mutant cell line (AID 743015); note: nearly all actives have a fitted effect of over 60% in size; note: potency is the fitted concentration of half-maximal effect
[12] = qHTS assay to identify small molecule antagonists of the androgen receptor (AR) signaling pathway - cell viability counter screen (AID 743033; note: nearly all actives have a fitted effect of over 45% in size)
[13] = qHTS assay to identify small molecule antagonists of the androgen receptor (AR) signaling pathway using the MDA cell line - cell viability counter screen (AID 743041; note: nearly all actives have a fitted effect of over 45% in size)
Procedure, shortened: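 In this qHTS counter assay, fluorescence intensity after CellTiter-Fluor addition indicated viability of MDA-kb2 AR-luc cells given compounds and R1881 for 16 h at 37C.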

[14] = target: Glucocorticoid receptor (Homo sapiens) (UniProt P04150); assay: qHTS assay to identify small molecule agonists of the glucocorticoid receptor (GR) signaling pathway (AID 720691; active = well fitted activation curve with a large enough effect in the signal ratio in the repeat runs, not every such curve was filed as active; the % refers to the signal ratio)
Procedure, shortened: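 Steps: seed GR-bla HeLa cells, incubate 4 h at 37 C/5% CO2; pin-transfer DMSO-dissolved compounds; incubate 18 h at 37 C; add LiveBLAzer B/G FRET substrate; after 2 h at room temperature, measure fluorescence.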

Glucocorticoid receptor (Homo sapiens), sequence (P04150 whole entry, looked up): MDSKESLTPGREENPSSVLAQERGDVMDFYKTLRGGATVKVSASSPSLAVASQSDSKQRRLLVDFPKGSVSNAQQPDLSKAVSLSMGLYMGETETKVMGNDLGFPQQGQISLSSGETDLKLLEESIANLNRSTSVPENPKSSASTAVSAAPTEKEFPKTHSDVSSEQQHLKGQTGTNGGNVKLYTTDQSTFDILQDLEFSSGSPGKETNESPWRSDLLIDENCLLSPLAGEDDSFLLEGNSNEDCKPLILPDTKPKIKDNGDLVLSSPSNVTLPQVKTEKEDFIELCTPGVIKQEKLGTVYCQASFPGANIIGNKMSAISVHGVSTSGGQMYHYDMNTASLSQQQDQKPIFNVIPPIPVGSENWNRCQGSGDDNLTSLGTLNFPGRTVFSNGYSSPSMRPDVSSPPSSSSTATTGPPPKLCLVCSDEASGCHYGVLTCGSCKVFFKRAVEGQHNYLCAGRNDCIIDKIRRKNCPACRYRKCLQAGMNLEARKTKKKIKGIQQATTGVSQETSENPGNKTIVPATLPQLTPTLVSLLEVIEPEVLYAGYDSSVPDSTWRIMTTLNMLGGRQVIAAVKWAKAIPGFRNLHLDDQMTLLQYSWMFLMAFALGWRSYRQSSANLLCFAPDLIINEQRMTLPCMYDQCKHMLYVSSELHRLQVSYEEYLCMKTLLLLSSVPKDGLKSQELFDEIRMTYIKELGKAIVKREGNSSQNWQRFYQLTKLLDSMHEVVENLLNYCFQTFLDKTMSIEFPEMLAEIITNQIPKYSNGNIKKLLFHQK

CCCCN(CCO)CCCC
Potency [1]: inactive
Potency [2]: inactive
outcome [3]: inactive
outcome [4]: inactive
Potency [5]: inactive
Potency [6]: inactive
Potency [7]: inactive
Potency [8]: inactive
Potency [9]: inactive
Potency [10]: inactive
Potency [11]: inactive
Potency [12]: inactive
Potency [13]: inactive

c1cc(C(c2ccc(OCC3CO3)cc2)C(c2ccc(OCC3CO3)cc2)c2ccc(OCC3CO3)cc2)ccc1OCC1CO1 (configuration not stated)
Potency [1]: inactive
Potency [2]: inactive
outcome [3]: inactive
outcome [4]: inactive
Potency [6]: inactive
Potency [14]: inactive
Potency [8]: inactive
Potency [9]: 20.1 µM (active) and 3.43 µM (active)
Potency [10]: 357 nM (active) and 385 nM (active)
Potency [11]: 6.34 µM (active) and 3.06 µM (active)
Potency [12]: inactive
Potency [13]: inactive

CCCN[C@H]1CCc2nc(N)sc2C1
Potency [1]: inactive
Potency [2]: inactive
outcome [3]: inactive
outcome [4]: inactive
Potency [5]: inactive
Potency [6]: inactive
Potency [7]: inactive
Potency [8]: inactive
Potency [9]: inactive
Potency [10]: inactive
Potency [11]: inactive
Potency [12]: inactive
Potency [13]: inactive

CC(=O)CC(C)=O
Potency [1]: inactive
Potency [2]: inactive
outcome [3]: inactive
outcome [4]: inactive
Potency [6]: inactive
Potency [7]: inactive
Potency [8]: inactive
Potency [9]: inactive
Potency [10]: inactive
Potency [11]: inactive
Potency [12]: inactive
Potency [13]: inactive

COc1nc(C)nc(Cl)c1NC1=NCCN1
fluorescence, % of fluorescent control [1]: 0.165% [at 18.6 µM]
activity change [2]: 0.0521% [at 18.6 µM, hits give high values]
fluorescence, % of fluorescent control [3]: 0.101% [at 18.6 µM]
fluorescence, % of Rose Bengal [4]: 0.527% [at 18.6 µM]
fluorescence, % of fluorescent control [5]: 0.0137% [at 18.6 µM]
fluorescence, % of fluorescein control [6]: 0.0146% [at 18.6 µM]
fluorescence, % of fluorescent control [7]: 0.0089% [at 18.6 µM]
Potency [14]: inactive
Potency [8]: inactive
Potency [9]: inactive
Potency [10]: inactive
Potency [11]: inactive
Potency [12]: inactive
Potency [13]: inactive

CCCNC(C)C(=O)Nc1ccccc1C (configuration not stated)
Potency [1]: inactive
outcome [3]: inactive
outcome [4]: inactive
Potency [5]: inactive
Potency [6]: inactive
Potency [7]: inactive
Potency [14]: inactive
Potency [8]: inactive
Potency [9]: inactive
Potency [11]: inactive
Potency [12]: inactive
Potency [13]: inactive

CC(C(O)c1ccc(O)cc1)N1CCC(Cc2ccccc2)CC1 (configuration not stated)
Potency [1]: inactive
Potency [2]: inactive
outcome [3]: inactive
outcome [4]: inactive
Potency [5]: inactive
Potency [6]: inactive
Potency [7]: inactive
Potency [14]: inactive
Potency [8]: inactive
Potency [9]: 2.11 µM (active)
Potency [10]: 335 nM (active)
Potency [11]: 668 nM (active)
Potency [12]: inactive

O=C1NCC2(CCN(CCc3ccccc3)CC2)O1
Potency [1]: inactive
Potency [2]: inactive
outcome [3]: inactive
outcome [4]: inactive
Potency [5]: inactive
Potency [6]: inactive
Potency [7]: inactive
Potency [14]: inactive
Potency [12]: inactive
Potency [13]: inactive

CCC(CO)(CO)COCC(CC)(CO)CO
Potency [1]: inactive
Potency [2]: inactive
outcome [3]: inactive
outcome [4]: inactive
Potency [5]: inactive
Potency [6]: inactive
Potency [7]: inactive
Potency [14]: inactive
Potency [8]: inactive
Potency [9]: inactive
Potency [11]: inactive
Potency [12]: inactive
Potency [13]: inactive
